# Most compounds without a hit are left out; they make up all but 3.2% or so of the library.
# Tau fluor counter – counter-screen for tau fibril formation inhibitors. tau K18 P301L Alexa594 fluorescence, heparin fibrillization. Potency, µM (highest dose often 57.7 µM), inactives show top-dose activity change, negative = decrease. 280,000 tested, 0.93% active; further: nearly all actives have a fitted effect of over 55% in size
#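 Human tau K18 P301L (15 uM unlabeled, 0.24 uM Alexa 594-labeled) in 100 mM sodium acetate pH 7 with 20 uM heparin, 6 hr at 37 C. ThT 30 uM added, 1 hr ambient; Alexa 594 FP and total fluorescence read at 555/632 nm.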
# Tau fibril ThT – inhibitors of human tau fibril formation, thioflavin T binding | P10636 | recombinant tau K18 P301L, heparin-induced fibrillization, ThT fluorescence | Potency, µM (doses to about 57.4 µM), for the others: at the top dose activity, negative = inhibition, most hits filed as inhibitors | 270,000 tested, 2.1% active; further: nearly all actives have a fitted effect of over 55% in size
# Target sequence (P10636 561-689 P618L limits assumed): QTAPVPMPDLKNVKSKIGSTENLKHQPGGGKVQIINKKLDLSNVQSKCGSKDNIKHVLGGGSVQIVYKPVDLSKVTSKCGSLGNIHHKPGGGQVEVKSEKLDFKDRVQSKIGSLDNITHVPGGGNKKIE
#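 ThT emission at 510 nm, taken 1 hr after adding 30 uM dye, quantifies aggregates formed when 20 uM heparin acts on human tau K18 P301L for 6 hr at 37 C.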
# GoLoco inh red – RGS12 GoLoco-Gai1 interaction inhibition; P63096; Gai1:RGS12 GoLoco peptide FP, rhodamine, 10 min; Potency, µM (top dose mostly 61.6 µM), for the others: at the highest dose activity, negative = inhibition, actives largely listed as inhibitors; 230,000 tested, 0.44% active; AID 880; active means well fitted inhibition curve with a large enough effect, not every such curve was filed as active; inactive means no such curve, though single readings can be large or run the other way; further: nearly all actives have a fitted effect of over 30% in size
# Target sequence (P63096 whole entry, looked up): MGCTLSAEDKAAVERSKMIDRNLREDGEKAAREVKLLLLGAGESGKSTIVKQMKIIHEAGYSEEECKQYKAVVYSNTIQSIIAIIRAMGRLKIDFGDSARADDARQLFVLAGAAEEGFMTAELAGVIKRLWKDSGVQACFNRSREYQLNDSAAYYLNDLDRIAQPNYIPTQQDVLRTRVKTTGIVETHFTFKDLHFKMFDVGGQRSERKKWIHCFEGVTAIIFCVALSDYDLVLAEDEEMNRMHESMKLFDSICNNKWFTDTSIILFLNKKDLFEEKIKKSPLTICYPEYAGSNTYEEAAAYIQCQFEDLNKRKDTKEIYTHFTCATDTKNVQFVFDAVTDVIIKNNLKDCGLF
# TRb-SRC2 inh – inhibitors of human thyroid hormone receptor beta-SRC2 interaction. P10828. Potency, µM (doses to about 106 µM), without a hit: at the highest dose activity change, negative = inhibition, most hits filed as inhibitors. 280,000 tested, 0.065% active. AID 1469. TRbeta-SRC2 peptide binding, fluorescence polarization; receptor liganded with 1 µM T3;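 further: plate controls were bound peptide for no effect and peptide without receptor for full effect; nearly all actives have a fitted effect of over 50% in size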
#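 Human TRb ligand-binding domain (0.6 uM) is mixed with 20 nM Texas Red SRC2 peptide and 1 uM T3; after compound addition and 5 hr at ambient temperature, polarization is measured and normalized to unbound and bound controls.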
# Tau fibril FP – tau fibrillization inhibition (FP) | P10636 | K18 P301L tau heparin fibrillization, Alexa594 FP, 6 h | Potency, µM (doses to about 57.7 µM), without a hit: at the highest dose activity, negative = inhibition, hits mostly inhibitors | 280,000 tested, 0.39% active; further: nearly all actives have a fitted effect of over 55% in size
#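 Human tau K18 […] P301L fragment, 15 uM unlabeled plus 0.24 uM Alexa 594-labeled tau (final), with compound and 20 uM heparin in 100 mM sodium acetate pH 7; 6 hr at 37 C, then Alexa 594 FP read.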
# TR SRC2 fluor cs – alters Texas Red total fluorescence, flagging assay interference. TRb/SRC2 Texas Red total fluorescence interference. Potency, µM (titrated, usually from 106 µM), for the others: at the highest dose fluorescence change, negative = quenching. 280,000 tested, 0.29% active. AID 1479; active means well fitted curve in either direction with a large enough effect; inconclusive means small, poorly fitted or top-dose-only effect
#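 Human TRβ ligand-binding domain (0.6 uM) and Texas Red SRC2 peptide (20 nM) in Tris buffer with 1 uM T3 and 5% DMSO were incubated with pinned compound for 5 hr at ambient temperature. Total fluorescence was computed as S + 2P (555/632 nm).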
# Numbers without * were called inactive; ? = inconclusive; . = not tested or not shown; [ ] = dose if it differs, or a comment. Unless noted, the call rests on the fitted dose curve; in most records, active means well fitted curve in the direction sought with a large enough effect; inconclusive means small, poorly fitted or top-dose-only effect, or another doubt; inactive means no such curve, though single readings can be large; an effect the other way counts as inactive or inconclusive. Unless noted, on the % scale 0 is the no-effect control and ±100 the full control effect; potency means the concentration at half of the fitted maximal effect.
SMILES,Tau fluor counter,Tau fibril ThT,GoLoco inh red,TRb-SRC2 inh,Tau fibril FP,TR SRC2 fluor cs
CC(=O)Nc1ccc(Nc2ccc3cc(S(=O)(=O)N4CCCCC4)ccc3n2)cc1,14µM*[quencher],?,.,4%,14%,-6%
CCCCCCCC[Si](Cl)(Cl)Cl,.,.,.,1%[201 µM],.,1%[201 µM]
NCCC[C@@H](CC(=O)N[C@@H]1CCNC[C@H]1C(=O)N[C@H](CC(=O)N[C@@H](CCC(=O)O)CC(=O)O)Cc1ccccc1)NC(=O)C[C@H](CO)NC(=O)[C@@H]1CNCC[C@H]1N,-1%,-5%,0%,-3%,0%,-1%
COc1ccc(/C=C(/C#N)c2nc(-c3ccc(Br)cc3)cs2)cc1,-23%,?,.,-5%,?,-35%
COc1ccc(C(CCN2CCOCC2)c2c(O)cc(OC)cc2OC)cc1 (stereo not drawn),6%,6%,6%,8%,-1%,-3%
Cc1ccc(C(C)(C)C)c(O)c1,.,.,.,0%[201 µM],.,-6%[201 µM]
O=C(N/N=C/c1ccc(N2CCOCC2)cc1)c1ccccn1,-17%,14µM*,10%,1%,-3%,-2%
COc1ccc(NC(=S)NC(NC(=O)c2ccccc2Cl)C(Cl)(Cl)Cl)c([N+](=O)[O-])c1 (stereo not drawn),?,?,9%,-7%,6%,-1%
CCc1cccc2c(C(=O)COC(=O)c3ccc([N+](=O)[O-])s3)c[nH]c12,11µM*[quencher],7.1µM*,4%,5%,-8%,-1%
COc1c(C=O)c(O)cc2c1C(=O)c1ccccc1C2=O,?,7.9µM*,-4%,1%,?,?
CC1=CC(=NOC(=O)/C=C/c2ccccc2)C=C(C)C1=O,-28%,22µM*,-2%,8%,?,1%
Cc1ccc2c(c1)N(CC(=O)NCc1cccc(Cl)c1)C(=O)c1cccnc1O2,-19%,-9%,.,-1%,-12%,-3%
COc1ccc2[nH]c3c(C)c4ccncc4c(C)c3c2c1,?,3.5µM*,15%,-5%,-8%,-11%
CCN(CC)c1cc(C)c2cc(NC(=O)c3cccc(F)c3)ccc2n1,32µM*[quencher],?,.,-2%,16%,0%
CCN(CC)S(=O)(=O)c1cccc(C(=O)N/N=C/c2ccc(O)c(O)c2O)c1,?,3.2µM*,-5%,-5%,8.9µM*,-28%
Nc1nc(-c2cc(-c3cccc4ccccc34)nc(N)n2)cc(-c2cccc3ccccc23)n1,.,.,-3%[14.2 µM],.,.,.
C=CCN1C(=O)CSC1=Nc1cccc(O)c1,11%,8%,8%,2%,6%,-2%
c1ccc(COc2ccc(Nc3ncnc4nc[nH]c34)cc2)cc1,14µM*[quencher],?,2%,1%,18%,1%
COc1cccc(-c2nc(NCCc3c[nH]c4ccc(OC)cc34)c3ccccc3n2)c1,14µM*[quencher],?,-7%,8%,?,-8%
Cc1ccc(C2=Nc3ccccc3S[C@@H](c3cccc([N+](=O)[O-])c3)C2)cc1,.,.,8%[14.2 µM],.,.,.
Cc1oc2c(cc(NS(=O)(=O)c3ccc(C(C)C)cc3)c3ccccc32)c1C(=O)O,-14%,?,.,0%,6%,-22%
CCOc1cccc(CNc2ccc(O)cc2)c1OCc1ccc(Cl)cc1Cl,?,28µM*,-3%,25µM*,28µM*,4%
O=C(Cc1cccs1)NCCSc1c(-c2ccc(Cl)cc2)[nH]c2ccccc12,7.1µM*[quencher],-15%,6%,1%,-14%,-8%
Cc1[nH]c2ccc(C(=O)Nc3ccc(F)cc3)cc2c1C,14µM*[quencher],13µM*,.,3%,?,-1%
O=c1ncccn1[C@@H]1O[C@H](CO)[C@@H](O)[C@H]1O,.,.,.,0%,.,3%
SMILES,Tau fluor counter,Tau fibril ThT,GoLoco inh red,TRb-SRC2 inh,Tau fibril FP,TR SRC2 fluor cs
S=C(NNc1ccnc2cc(Cl)ccc12)Nc1ccc(Cl)cc1Cl,4µM*[quencher],4µM*,27%,3%,?,-4%
Nc1cc2nsnc2cc1Br,?,8.9µM*,5%,?,?,-9%
Cc1ccc(/C=C/C(=O)c2ccc(O)cc2)cc1,-21%,?,-3%,2%,-2%,-3%
C=C1CCN(C(C(=O)NCc2ccc(Cl)c(Cl)c2)C(C)C)S(=O)(=O)c2ccccc21 (stereo not drawn),.,.,.,3%,.,-1%
Cc1ccc2nc(/C(C#N)=C\c3ccc(N4CCOCC4)o3)[nH]c2c1,?,13µM*,149%,-20%,?,-4%
O=[N+]([O-])c1c(Nc2ccccn2)cc(Cl)c2nonc12,?,.,-38%,5%,?,3%
CCCNC(=O)c1ccc2c(c1)N=C(CCC)c1ccccc1S2,-9%,-7%,.,0%,-3%,-2%
CN1C(=O)CSc2ccc(NC(=O)NCCC3=CCCCC3)cc21,14µM*[quencher],-27%,30%,4%,?,-2%
COc1ccc(NC(=O)Cn2nc(C)c3nn(-c4ccc(Cl)cc4)c(C)c3c2=O)cc1,-21%,?,.,7%,-9%,0%
COc1ccc(S(=O)(=O)c2ccc(OC)cc2)cc1,-11%,-12%,-1%,-15%,-8%,2%
COc1ccc(NC(=O)CCS(=O)(=O)c2ccc3c(c2)n(C)c(=O)c(=O)n3C)cc1Cl,0%,-4%,.,2%,-1%,1%
Cc1ccc(-c2ccc(/C=C(\C#N)C(N)=S)n2C)cc1,?,1µM*,7%,-7%,-3%,-5%
O=C(CCNc1ccc(F)cc1)c1cccc([N+](=O)[O-])c1,16µM*[quencher],?,-8%,0%,9%,-1%
O=C(/C=C/c1ccc(-c2ccccc2[N+](=O)[O-])o1)c1ccccc1,?,18µM*,5%,2%,5%,4%
CNC(=S)N(CCc1c(C)[nH]c2ccc(C)cc12)Cc1cccs1,20µM*[quencher],?,-1%,-2%,6%,-1%
O=[N+]([O-])c1cccc(-c2csc(Nc3ccccc3)n2)c1,25µM*[quencher],?,12%,-3%,13%,-2%
COc1ccc(-c2cc(=O)[nH][nH]2)cc1,-27%,2.2µM*,8%,?,?,-5%
Oc1c(Cl)cc(Cl)cc1C(C#Cc1ccccc1)N1CCOCC1 (stereo not drawn),?,14µM*,4%,-2%,-4%,-1%
O=C(NCCc1nc2ccccc2n1Cc1ccccc1F)c1ccc(F)cc1,-17%,-8%,.,-1%,-12%,-1%

# Screening data (PubChem BioAssay)
